Source: PubChem
Compounds with a hit are over-represented: about 3.7% of the library has one in this group of screens.
BRCA1 expr act – qHTS Assay to Identify Small Molecule Activators of BRCA1 Expression; MCF7-BRCA1-FFLuc reporter, luminescence, 48 h; response scale: scaled: vehicle 0%, 10 µM genistein 100%; Potency, µM (titrated, usually from 46.1 µM), hits mostly activators; 380,000 tested, 1.1% active; AID 624202, 2012; further: nearly all actives have a fitted effect of over 80% in size
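MCF7-BRCA1-FFLuc cells, 2000/well in phenol-red-free MEM, attached 2 h then treated 48 h at 37 C. Luciferase luminescence read 15 min after reagent; normalized to genistein maximum activation (10microM) and DMSO, concentration-response fitted.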
DRD3 agonist – qHTS of D3 Dopamine Receptor Agonist: qHTS; D(3) dopamine receptor (Homo sapiens), P35462; D3R DiscoveRx beta-arrestin cells, luminescence, 90 min; max activation, %; 410,000 tested, 0.58% active; AID 652048, 2013; in the data active means max activation above about 30%
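Cells at 1500/well, incubated overnight, then treated with pinned compounds (dopamine as control) for 90 min at 37 degrees C. DiscoveRx reagent added for 30 - 60 minutes at room temperature; luminescence read.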
B2AR arrestin – qHTS assay of beta-arrestin-biased ligands of beta2-adrenergic receptor; Beta-2 adrenergic receptor (Homo sapiens), P07550; beta-arrestin recruitment to beta2AR, cell-based reporter; Potency, µM (doses to about 46.1 µM), hits mostly activators; 330,000 tested, 0.02% active; further: nearly all actives have a fitted effect of over 65% in size
Target sequence (P07550 whole entry, looked up): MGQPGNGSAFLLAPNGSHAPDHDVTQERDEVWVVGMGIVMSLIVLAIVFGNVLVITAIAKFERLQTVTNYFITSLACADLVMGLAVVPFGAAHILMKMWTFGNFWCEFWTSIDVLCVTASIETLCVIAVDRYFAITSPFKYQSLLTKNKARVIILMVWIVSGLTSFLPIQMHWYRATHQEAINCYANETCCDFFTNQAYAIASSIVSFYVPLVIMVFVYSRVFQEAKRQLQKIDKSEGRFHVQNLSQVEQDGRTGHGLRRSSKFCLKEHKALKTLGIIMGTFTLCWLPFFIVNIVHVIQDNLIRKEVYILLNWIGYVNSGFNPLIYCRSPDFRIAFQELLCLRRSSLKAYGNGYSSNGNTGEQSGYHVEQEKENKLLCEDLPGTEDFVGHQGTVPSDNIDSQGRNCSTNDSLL
RGS4 inh – Inhibitors of Regulator of G Protein Signaling (RGS) 4: qHTS; Regulator of G-protein signaling 4 (Homo sapiens), P49798; Transcreener GDP fluorescence polarization, RGS4-accelerated GTP hydrolysis; Potency, µM (titrated, usually from 114 µM), usual class: inhibitors; 390,000 tested, 0.039% active; AID 504845, 2011; further: nearly all actives have a fitted effect of over 75% in size
Target sequence (P49798 whole entry, looked up): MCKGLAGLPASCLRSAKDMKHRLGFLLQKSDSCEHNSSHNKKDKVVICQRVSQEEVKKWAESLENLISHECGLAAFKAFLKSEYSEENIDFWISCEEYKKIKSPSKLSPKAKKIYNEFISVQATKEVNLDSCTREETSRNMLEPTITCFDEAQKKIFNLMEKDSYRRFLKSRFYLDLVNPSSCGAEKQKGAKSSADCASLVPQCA
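MLSMR compounds (23 nl, pin-transferred) preincubated 10 min at room temperature with a 500nM (2x) first reagent, then RGS4 at 900nM (2x) plus Transcreener GDP mix added; fluorescence polarization (620/688 nm) read before and after 90 min at 30 °C.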
DRD3 antagonist – qHTS of D3 Dopamine Receptor Antagonist: qHTS | D(3) dopamine receptor (Homo sapiens), P35462 | max response, negative = inhibition, % | AID 652054, 2013 | D3R cells, DiscoveRx beta-arrestin luminescence, antagonist mode; hits give low values | 360,000 tested, 2.5% active; in the data active means max response below about -50%; inconclusive means no clear call, values can overlap the other calls
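Cells plated overnight at 1500 cells/well, then exposed to library compounds with dopamine controls for 90 minutes at 37 degrees C. DiscoveRx reagent added for 30–60 minutes at room temperature; luminescence read, quantitative HTS format.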
PTHR1 ag – qHTS for PTHR1 Agonists: Primary Screen; Parathyroid hormone/parathyroid hormone-related peptide receptor (Homo sapiens), Q03431; HEK293 GP2 PTHR1 cells, GloSensor cAMP luminescence, 1 h; Potency, µM (highest dose often 115 µM), actives largely listed as activators; 410,000 tested, 0.075% active; further: nearly all actives have a fitted effect of over 55% in size
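HEK-293-derived GP2 cells expressing PTHR1 and a GloSensor cAMP reporter, 3,000/well, plated overnight, given luciferin plus IBMX (each 0.5 mM as added) for 1 h at 37 °C, then compound for 1 h at 37 °C. Luminescence was read after 15 min at room temperature.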
Hits are given with their value; . = inactive; ? = inconclusive; / = not tested or not shown; [ ] = another dose, or the depositor's remark. Unless noted, the call rests on the fitted dose curve; in most records, active means well fitted curve in the direction sought with a large enough effect; inconclusive means small, poorly fitted or top-dose-only effect, or another doubt; inactive means no such curve, though single readings can be large; an effect the other way counts as inactive or inconclusive.

SMILES	BRCA1 expr act	DRD3 agonist	B2AR arrestin	RGS4 inh	DRD3 antagonist	PTHR1 ag
CC(C)C[C@@H](CNCC(=O)[C@H](CC(=O)O)NC(=O)c1[nH]cnc1C(=O)N[C@H](CN)CC(C)C)NC(=O)c1nc[nH]c1C(=O)N[C@@H](Cc1ccccc1)C(=O)O	.	.	/	.	-71.9	.
NC(=O)C1(N2CCCCC2)CCN(C(=S)Nc2ccc(S(N)(=O)=O)cc2)CC1	.	.	.	?	.	.
NNc1ccc(Cl)c(C(=O)O)c1	11µM	.	.	.[11.4 µM]	.	.
CCN(CC)S(=O)(=O)c1ccc(C)c(NC(=O)CNCCN(C(C)C)C(C)C)c1	.	.	.	.	.	.
CCOC(=O)C(C(=O)OCC)c1cc(Br)c2noc3c2c1C(=O)c1ccccc1-3	.	.	.	?	-102	.
CC(C)C(=O)Nc1ccc(C(=O)c2ccccc2)cc1	11µM	.	.	.	.	.
O=C(NC(=S)Nc1ccccc1)c1cc(-c2ccccc2)nc2ccccc12	.	.	.	.	-125	.
Cn1c(=O)[nH]c(=O)c2c1nc(N1CCNCC1)n2Cc1cccc2ccccc12	.	.	.	.	-79.7	.
COc1cccc2c1OCC(C(=O)Nc1nccs1)=C2	4.47µM	.	.	.	.	.
c1ccc(-c2noc(-c3cccc4ccccc34)n2)nc1	.	.	.	.	.	.
CCN(CC)C(=O)c1ccc(COc2ccccc2Br)o1	7.1µM	.	.	.	.	.
CN1CCCC(CN2c3ccccc3Sc3ccccc32)C1 (stereo not given)	.	.	.	.	.	.
O=c1oc(Nc2ccccc2Cl)nc2ccccc12	?	.	.	.	?	.
O=[N+]([O-])c1ccccc1CNC1CCCc2ccccc21 (stereo not given)	?	.	.	.	.	.
CCc1ccc([C@@H]2CC=C(C(=O)O)[C@H](c3ccc(F)cc3)N2S(=O)(=O)c2ccc(C)cc2)cc1	.	.	.	.	-52.4	.
CC(=O)c1nc(N2C(=O)CC(Cc3cc(C)cc(C)c3)C2=O)sc1C (stereo not given)	.	.	.	.	?	.
O=C1C2C(C(=O)N1/N=C/c1cc([N+](=O)[O-])c(O)cc1O)C1C=CC2C12CC2 (stereo not given)	.	.	.	.	?	.
CCc1nnc(NC(=O)CC23CC4CC(CC(Br)(C4)C2)C3)s1	.	.	.	.	.	.
Cn1cccc1-c1nc2ccccc2n1Cc1ccccc1	.	.	.	.	-54	.
CSCCNC(=O)c1ccc(OC2CCN(CCc3ccccc3)CC2)cc1	.	.	.	.	-78.6	.
CCN1CCN(C(=O)C2CCN(Cc3nc(-c4cccc(Cl)c4)oc3C)CC2)CC1	.	.	.	.	-74	.
CCCNC(=O)COC(=O)c1ccccc1C(=O)c1ccc(Cl)c([N+](=O)[O-])c1	.	.	.	.	-101.3	.
O=C(Nc1ccc(Nc2ccccc2)cc1)c1ccccc1	3.5µM	.	/	.	?	.
CCOC(=O)c1cccc(NC(=O)Cn2c(=O)nc(-c3ccccc3)c3ccccc32)c1	/	.	/	.	/	.
CCOC(=O)C(=CNc1ccc(O)c(C(=O)OC)c1)C(=O)OCC	.	57	/	.	.	.
SMILES	BRCA1 expr act	DRD3 agonist	B2AR arrestin	RGS4 inh	DRD3 antagonist	PTHR1 ag
COc1ccc(C[C@@H]2CN3C(=NC[C@@H]3Cc3ccc(O)cc3)N2C[C@H](C)NC(=O)CCC2CCCCC2)cc1	.	.	?	.	.	.
Cc1cc(C)c(C)c(OCCCCN(C)Cc2ccccc2)c1	.	.	.	.	-71	.
CO/N=C(\C(=O)N[C@@H]1C(=O)N2C(C(=O)O)=C(CSc3nnnn3C)CS[C@H]12)c1csc(N)n1	/	.	/	/	/	/
COc1ccc(F)cc1C(=O)C1CCCN(Cc2cn(C)c3ccccc23)C1 (stereo not given)	.	.	.	.	-91.7	.
S=C(Nc1ccc(Br)cc1Cl)NN1CCOCC1	.	.	.	.	.	.
O=C1C2CCCCN2C(=O)N1CCCN1CCN(c2cccc(C(F)(F)F)c2)CC1 (stereo not given)	.	.	/	.	-67	.
C#CC(=O)N(c1cccc(OC)c1)C(C(=O)NC1CCCC1)c1cccs1 (stereo not given)	.	.	.	.	-63	.
O=C(c1ccc2c(=O)n3c(nc2c1)CCCCC3)N1CCc2ccccc21	?	.	.	.	.	.
CC(C)c1ccc(OCC(O)CN2CCN(c3ccccc3)CC2)cc1 (stereo not given)	.	45	.	.	?	.
O=C(CC(SCCO)c1ccc2c(c1)OCO2)c1cccs1 (stereo not given)	10µM	.	.	.	.	.
CN(C(=O)CSc1nc(N)cc(N)n1)C1CCS(=O)(=O)C1 (stereo not given)	.	.	.	.	.	.
O=[N+]([O-])c1cc([N+](=O)[O-])c(Oc2cc(F)cc(F)c2)cc1NN1CCCCC1	.	.	.	?	.	.
Cc1cc(C)cc(Cn2ncc(Cl)c(Cl)c2=O)c1	.	.	.	.	-58.6	.
COc1cccc(CN2CCN(Cc3cccc(Oc4ccccc4)c3)CC2)c1OC	.	.	.	.	-59	.
COc1ccc(CC(=O)Nc2nnc(C(C)C)s2)cc1	.	.	.	.	.	.
CN1CCC(=O)N([C@H](CO)c2ccccc2)CC1	.	.	.	.	.	.
CC(/C=N/NC(=O)Cc1cccn1C)=C\c1ccccc1	11µM	.	.	.	.	.
COc1ccccc1-c1cc2nc(-c3ccccc3)cc(N3CCN(C(=O)c4ccoc4)CC3)n2n1	.	.	/	/	.	.
Cc1cccc(C2(c3cccc(C)c3)CC2C(=O)Nc2ccc([N+](=O)[O-])cc2O)c1 (stereo not given)	.	.	.	.	-70	.
CCCn1c(=O)c(-c2nc3ccccc3[nH]2)c(O)c2ccccc21	.	.	.	.	.	.
CC(=O)c1ccc(S(=O)(=O)N2CCCC(N(C)CCc3ccccc3)C2)cc1 (stereo not given)	.	.	.	.	.	.
Cc1ccc(S(=O)(=O)N2CCCCC2)cc1C(=O)N1CCCCCC1	.	.	.	.	.	.
C=Cc1ccc(Cn2c(C(=O)O)c(CNCc3ccc(F)cc3)c3ccc(C)cc32)cc1	/	.	/	.	/	.
Cc1ccc(NC(=O)CN2CCCCCC2)cc1Br	.	.	.	?	-85	.
